Measured values reported in PubChem BioAssay (Tox21).
Inconclusive results are not listed. Entries that show only a call come without a potency. The source made the active and inactive calls. Calls come from the whole dose curve; as a rule, active = well fitted curve in the direction sought with a large enough effect in the repeat runs; inconclusive = weak or mixed curves; inactive = no such curve, though single readings can be large; an effect the other way counts as inactive or inconclusive.

Experiment: qHTS assay to identify small molecule antagonists of the estrogen related receptor (ERR) signaling pathway - cell viability counter screen (AID 1224818)
Conditions: ERR reporter cell line viability counter screen; series mostly up to 46.1 µM
Method in brief: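 Viability of ERR cells, CellTiter-Fluor fluorescence; 17.5 h compound exposure at 37 C, DMSO vehicle; 30 min reagent incubation at 37 C/5% CO2.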
For `c1ccc(C(NCCNC(c2ccccc2)c2ccccc2)c2ccccc2)cc1`, the Potency was “inactive”.
In the case of `Cn1c(=O)c2[nH]c(C3CCCC3)nc2n(C)c1=O`, the Potency was “inactive”.
With `O=C(CCSCc1ccco1)NNC(=O)N1Cc2ccccc2Oc2ccc(Cl)cc21` the Potency was “inactive”.
In the case of `O=C1C2C=CC=CC2=NC(=S)N1CCN1CCC(=C(c2ccc(F)cc2)c2ccc(F)cc2)CC1` (stereo not given), the Potency was “inactive”.
For `CCCc1c(-c2ccc(O)cc2)nn(-c2ccc(O)cc2)c1-c1ccc(O)cc1`, the Potency was “inactive”.
For `c1ccc(C(NCc2cccnc2)(c2ccccc2)c2ccccc2)cc1`, the Potency was “inactive”.
For `OCc1ccc(-c2nn(Cc3ccccc3)c3ccccc23)o1`, the Potency was “inactive”.
With `CCN(CC)CCCCCCCCOC(=O)c1cc(OC)c(OC)c(OC)c1` the Potency was “inactive”.
With `Nc1ccn([C@H]2O[C@H](CO)[C@@H](O)C2(F)F)c(=O)n1` the Potency was “inactive”.
In the case of `O=c1ccc2c(OCCCCc3ccccc3)c3ccoc3cc2o1`, the Potency was “inactive”.
In the case of `O=C(CCc1ccncc1)NNC(=O)N1Cc2ccccc2Oc2ccc(Cl)cc21`, the Potency was “inactive”.
For `CN1C2CC(OC(=O)[C@H](CO)c3ccccc3)CC1C1OC12` (stereo not given in full), the Potency was “inactive”.
In the case of `CN(C)CCC(c1ccc(Br)cc1)c1ccccn1` (stereo not given), the Potency was “inactive”.
For `Cn1cc(C(F)(F)F)nc1-c1ccc(OCC(O)CNCCOc2ccc(O)c(C(N)=O)c2)cc1` (stereo not given), the Potency was “inactive”.
For `COC(=O)[C@H](NC(=O)c1cc(-c2ccccc2)nc2ccccc12)c1ccccc1`, the Potency was “inactive”.
In the case of `COc1ccccc1N1CCN(CCN(C(=O)C2CCCCC2)c2ccccn2)CC1`, the Potency was “inactive”.
For `c1ccc(CN2CCC3(CCCc4ccccc43)CC2)cc1`, the Potency was “inactive”.
For `C[C@@H](CN1CCC(Cc2ccccc2)CC1)[C@@H](O)c1ccc(O)cc1`, the Potency was “inactive”.
In the case of `COCCOc1cc2ncnc(Cl)c2cc1OCCOC`, the Potency was “inactive”.
With `N=C(N)c1ccc(OCCCCCOc2ccc(C(=N)N)cc2)cc1` (tested in a mixture with another compound) the Potency was “inactive”.
With `O=c1ccc2ccc(O)c(O)c2o1` the Potency was “inactive”.
With `CCCCCCN(CCCCCC)C(=O)Cc1c(-c2ccc(F)cc2)[nH]c2ccccc12` the Potency was “inactive”.
In the case of `C[C@@]1(C2CCCC2)Cc2cc(OCC(=O)O)c(Cl)c(Cl)c2C1=O`, the Potency was “inactive”.
For `CNC(=O)[C@H]1O[C@@H](n2cnc3c(NCc4cccc(I)c4)ncnc32)[C@H](O)C1O` (stereo not given in full), the Potency was “inactive”.
For `CCC1(O)CC2CN(CCc3c([nH]c4ccccc34)[C@@](C(=O)OC)(c3cc4c(cc3OC)N(C)C3[C@]45CCN4CC=C[C@@](CC)([C@@H](OC(C)=O)[C@]3(O)C(=O)OC)[C@H]45)C2)C1` (stereo not given in full), the Potency was “inactive”.
With `CCCCCCCC/C=C\CCCCCCCC(=O)NCCc1ccc(O)c(O)c1` the Potency was “inactive”.
For `O=C(Nc1ccc2c(c1)CCN(Cc1ncn[nH]1)C2)c1ccccc1-c1ccc(C(F)(F)F)cc1`, the Potency was “inactive”.
In the case of `CC(C)[C@H](NC(=O)OCc1ccccc1)C(=O)N[C@H](C=O)Cc1ccccc1`, the Potency was “inactive”.
With `COc1cccc(OC)c1OCCNCC1COc2ccccc2O1` (stereo not given) the Potency was “inactive”.
In the case of `c1ccc2c(c1)CC(N1CCN(c3cccc4c3OCCO4)CC1)C2`, the Potency was “inactive”.
In the case of `CC(C)NC[C@H](O)COc1cccc2[nH]ccc12`, the Potency was “inactive”.
For `O=[N+]([O-])c1ccc(CNc2nc(NCc3cccc(C(F)(F)F)c3)nc3nc[nH]c23)cc1`, the Potency was “inactive”.
With `c1ccc(C2CN3CCSC3=N2)cc1` (stereo not given) the Potency was “inactive”.
In the case of `Clc1ccc(N2CCN(Cc3cc4ccccn4n3)CC2)cc1`, the Potency was “inactive”.
In the case of `C[C@]12C=CC(=O)C=C1CC[C@@H]1C2=CC[C@]2(C)[C@@H](C(=O)CN3CCN(c4cc(N5CCCC5)nc(N5CCCC5)n4)CC3)CC[C@@H]12`, the Potency was “inactive”.
For `CN1CCc2cccc3c2C1Cc1ccc(O)c(O)c1-3` (stereo not given), the Potency was “inactive”.
With `CC(C)NC[C@H](O)COc1cccc2ccccc12` the Potency was “inactive”.
For `NC(N)=NCc1cccc(I)c1`, the Potency was “inactive”.

Experiment: qHTS assay to identify small molecule agonists of the estrogen related receptor (ERR) signaling pathway (AID 1224820)
Conditions: ERR reporter cell line, luciferase agonist mode; series mostly up to 46.1 µM
Method in brief: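 An ERR cell line provided by NTP was seeded at 2,000 cells per well and allowed to settle for 6 h before compounds in DMSO were added. After 18 h at 37 C, luciferase activity was measured by One-Glo luminescence.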
For `c1ccc(C(NCCNC(c2ccccc2)c2ccccc2)c2ccccc2)cc1`, the Potency was “inactive”.
For `Cn1c(=O)c2[nH]c(C3CCCC3)nc2n(C)c1=O`, the Potency was “inactive”.
For `O=C(CCSCc1ccco1)NNC(=O)N1Cc2ccccc2Oc2ccc(Cl)cc21`, the Potency was “inactive”.
For `O=C1C2C=CC=CC2=NC(=S)N1CCN1CCC(=C(c2ccc(F)cc2)c2ccc(F)cc2)CC1` (stereo not given), the Potency was “inactive”.
With `CCCc1c(-c2ccc(O)cc2)nn(-c2ccc(O)cc2)c1-c1ccc(O)cc1` the Potency was “inactive”.
With `c1ccc(C(NCc2cccnc2)(c2ccccc2)c2ccccc2)cc1` the Potency was “inactive”.
For `OCc1ccc(-c2nn(Cc3ccccc3)c3ccccc23)o1`, the Potency was “inactive”.
In the case of `CCN(CC)CCCCCCCCOC(=O)c1cc(OC)c(OC)c(OC)c1`, the Potency was “inactive”.
For `O=c1ccc2c(OCCCCc3ccccc3)c3ccoc3cc2o1`, the Potency was “inactive”.
In the case of `O=C(CCc1ccncc1)NNC(=O)N1Cc2ccccc2Oc2ccc(Cl)cc21`, the Potency was “inactive”.
For `Cn1cc(C(F)(F)F)nc1-c1ccc(OCC(O)CNCCOc2ccc(O)c(C(N)=O)c2)cc1` (stereo not given), the Potency was “inactive”.
With `COC(=O)[C@H](NC(=O)c1cc(-c2ccccc2)nc2ccccc12)c1ccccc1` the Potency was “inactive”.
In the case of `COc1ccccc1N1CCN(CCN(C(=O)C2CCCCC2)c2ccccn2)CC1`, the Potency was “inactive”.
With `c1ccc(CN2CCC3(CCCc4ccccc43)CC2)cc1` the Potency was “inactive”.
In the case of `C[C@@H](CN1CCC(Cc2ccccc2)CC1)[C@@H](O)c1ccc(O)cc1`, the Potency was “inactive”.
In the case of `COCCOc1cc2ncnc(Cl)c2cc1OCCOC`, the Potency was “inactive”.
For `N=C(N)c1ccc(OCCCCCOc2ccc(C(=N)N)cc2)cc1` (tested in a mixture with another compound), the Potency was “inactive”.
For `O=c1ccc2ccc(O)c(O)c2o1`, the Potency was “inactive”.
With `CCCCCCN(CCCCCC)C(=O)Cc1c(-c2ccc(F)cc2)[nH]c2ccccc12` the Potency was “inactive”.
With `C[C@@]1(C2CCCC2)Cc2cc(OCC(=O)O)c(Cl)c(Cl)c2C1=O` the Potency was “inactive”.
With `CNC(=O)[C@H]1O[C@@H](n2cnc3c(NCc4cccc(I)c4)ncnc32)[C@H](O)C1O` (stereo not given in full) the Potency was “inactive”.
With `CCC1(O)CC2CN(CCc3c([nH]c4ccccc34)[C@@](C(=O)OC)(c3cc4c(cc3OC)N(C)C3[C@]45CCN4CC=C[C@@](CC)([C@@H](OC(C)=O)[C@]3(O)C(=O)OC)[C@H]45)C2)C1` (stereo not given in full) the Potency was “inactive”.
For `CCCCCCCC/C=C\CCCCCCCC(=O)NCCc1ccc(O)c(O)c1`, the Potency was “inactive”.
In the case of `O=C(Nc1ccc2c(c1)CCN(Cc1ncn[nH]1)C2)c1ccccc1-c1ccc(C(F)(F)F)cc1`, the Potency was “inactive”.
With `CC(C)[C@H](NC(=O)OCc1ccccc1)C(=O)N[C@H](C=O)Cc1ccccc1` the Potency was “inactive”.
For `COc1cccc(OC)c1OCCNCC1COc2ccccc2O1` (stereo not given), the Potency was “inactive”.
For `c1ccc2c(c1)CC(N1CCN(c3cccc4c3OCCO4)CC1)C2`, the Potency was “inactive”.
For `O=[N+]([O-])c1ccc(CNc2nc(NCc3cccc(C(F)(F)F)c3)nc3nc[nH]c23)cc1`, the Potency was “inactive”.
In the case of `Clc1ccc(N2CCN(Cc3cc4ccccn4n3)CC2)cc1`, the Potency was “inactive”.
For `C[C@]12C=CC(=O)C=C1CC[C@@H]1C2=CC[C@]2(C)[C@@H](C(=O)CN3CCN(c4cc(N5CCCC5)nc(N5CCCC5)n4)CC3)CC[C@@H]12`, the Potency was “inactive”.
For `CN1CCc2cccc3c2C1Cc1ccc(O)c(O)c1-3` (stereo not given), the Potency was “inactive”.
In the case of `NC(N)=NCc1cccc(I)c1`, the Potency was “inactive”.
